A selection: hits, their analogues and other compounds. The true share with any hit is near 3.6%.
TWEAK Fn14 block: blocks TWEAK-Fn14 interaction in a reporter cell assay; TWEAK-stimulated Fn14 reporter cells, luciferase luminescence, 8 h; inhibition, % at 10 µM; hit rate 2% among 360,000; AID 1159606; in the data active = inhibition above about 50%
LMP1 NFkB inh: reduces LMP1-driven NF-kappaB luciferase signal; AID 504558; LMP1-induced NF-kappaB luciferase reporter cells, luminescence; hit rate 0.69% among 350,000; inhibition, % at 12.5 µM; in the data active = inhibition above about 41%
HSF1 inhib: HSF1 inhibition; NIH3T3-HGL HSE-luciferase, MG132-induced, luminescence 8 h; active compounds read low; activity change, negative = inhibition, % at 7.5 µM (by protocol); hit rate 0.77% among 300,000;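 active = more than half of replicate wells show activity change below -50%, luminescence cut by over half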;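 also: luciferase reports HSF-1 transcriptional activity via heat shock element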
LGR2 inh: blocks bursicon-induced cAMP signaling via Drosophila LGR2 | inhibition, % at 9.99 µM | AID 720647 | HEK293 LGR2, CRE-luciferase, bursicon-stimulated, 4 h | hit rate 0.35% among 380,000;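 active = drop in luminescence signal, shown as inhibition above about 50% in the replicate tests, limit read from the data, passing the limit was not always enough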;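 also: agonist challenge used bursicon conditioned medium at about half maximal strength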
HSF1 activator: increases HSF-1 driven luciferase reporter signal | NIH3T3-HGL HSF-1 luciferase reporter, MG132, 8 h; 100% = twice DMSO control signal | activation, % at 9 µM | hit rate 1.7% among 300,000 | AID 504408;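 active = mean replicate activation of at least 50% with a set share of replicates each reaching 50%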
TROY NFkB inh: inhibitors of TROY-dependent NF-kB signaling; Q293 LMP1-TROYcd NF-kB luciferase reporter, 4 h; inhibition, % at 10 µM; hit rate 0.98% among 360,000;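 active = compounds whose plate-normalised and pattern-corrected inhibition of the luciferase reporter signal at the single screening dose is 50% or more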
Hits are given with their value; i = inactive; nt = no result shown; ! = not confirmed by another sample.

SMILES	TWEAK Fn14 block	LMP1 NFkB inh	HSF1 inhib	LGR2 inh	HSF1 activator	TROY NFkB inh
COc1ccc(S(=O)(=O)Nc2ccc3c(c2)C(=O)N(C)C[C@@H](OC)[C@H](C)CN(Cc2cc(F)ccc2F)[C@H](C)CO3)cc1	nt	nt	nt	i	nt	nt
COc1ccc2oc(=N)c(C(=O)Nc3ccccc3)cc2c1	i	i	nt	nt	nt	i
Cc1c(C(=O)Nc2ccc3c(c2)OCCO3)sc2ncnc(N3CCCCC3C)c12 (stereo unspecified)	53	nt	i	i	i	i
Cc1ccc(S(=O)(=O)/N=C(/NNC(=O)c2cccc(Cl)c2)c2ccccc2)cc1	i	i	i	i	i	i
COC(=O)c1cc(OC)c(OC)cc1N=CC1=C(O)CC(C)(C)CC1=O	56.0	i	i	i	i	i
COc1ccc(C(=O)O/N=C(\C)c2ccccc2)cc1	i	i	i	nt	i	69
C/C(=N\Nc1cccc2cccnc12)c1ccc[nH]1	i	i	i	i	63	i
O=C(C[C@@H]1C[C@H]2c3cc(NC(=O)Nc4ccc(C(F)(F)F)cc4)ccc3O[C@H]2[C@@H](CO)O1)NCc1ccc(Cl)cc1	nt	nt	nt	i	nt	nt
O=C(N[C@H]1C=C[C@H](CC(=O)N2CCOCC2)O[C@@H]1CO)c1ccccn1	nt	nt	nt	i	nt	nt
CCC(=O)Nc1cc(-c2nn(C)c(=O)c3ccccc23)ccc1OC	i	i	i	nt	i	i
Cc1ccc(OCc2nnc(SCC(=O)Nc3sc(C)c(C)c3C#N)n2C)cc1	52	i	i	nt	i	i
CN(Cc1nnc(-c2ccc(F)cc2)o1)c1ccccc1	i	i	i	i	60	i
O=C(Nc1ccc(N2CCN(C(=O)c3ccccc3)CC2)cc1)c1ccc(Br)o1	i	i	i	nt	i	i
Cc1ccc(NC(=O)CN2C(=S)NC(C)(C)CC2C)cc1Cl (stereo unspecified)	i	i	nt	i	nt	i
CO[C@H](CN(C)S(=O)(=O)c1ccc(Cl)cc1)[C@H](C)CN(C(=O)Nc1ccccc1F)[C@H](C)CO	nt	nt	nt	i	nt	nt
CC(C)C#Cc1cnc2c(c1)C(=O)N([C@H](C)CO)C[C@H](C)[C@@H](CN(C)C(=O)CN1CCOCC1)O2	nt	nt	nt	i	nt	nt
Cc1cc(CNC(=O)COc2cc(F)ccc2[N+](=O)[O-])c2ccccc2n1	76.7	i	i	i	i	i
COc1ccc(CNC(=O)C2CCCN(S(=O)(=O)c3ccc4c(c3)C(C)(C)C(=O)N4C)C2)cc1 (stereo unspecified)	i	i	i	i	i	i
NNC(=O)c1ccc(Cn2cc(Br)cn2)o1	i	i	i	i	i	i
COc1ccc2c3c([nH]c2c1)[C@@H](CO)N(C(=O)CN1CCOCC1)CC31CN(C(C)=O)C1	nt	nt	nt	i	nt	nt
CCOC(=O)Cc1csc(NC(=O)Cc2cccs2)n1	i	i	i	i	i	i
O=S1(=O)CCC(NC(=S)SCCOc2ccccc2)C1 (stereo unspecified)	70	i	i	i	i	i
O=C(Nc1ccccc1C(=O)N1CCCC1)c1ncoc1-c1cccc(Cl)c1	i	i	i	i	62	i
CN1C(=O)C(C)(C)c2cc(S(=O)(=O)N3CCC(C(=O)NCc4ccc(F)cc4)CC3)ccc21	i	i	i	i	i	i
COc1ccc(C)cc1NC(=O)CSc1nnc(COc2ccc(Cl)cc2)n1Cc1ccco1	i	i	i	nt	106.6	i
SMILES	TWEAK Fn14 block	LMP1 NFkB inh	HSF1 inhib	LGR2 inh	HSF1 activator	TROY NFkB inh
CC(=O)c1ccc(NS(=O)(=O)c2cccc(C(=O)Nc3ccccc3C(=O)O)c2)cc1	82	i	i	i	i	i
COc1cc(/C=C2\N=C(C)OC2=O)cc(Cl)c1OC(C)=O	i	i	i	i	i	i
O=S(=O)(Nc1nc(-c2sccc2Cl)cs1)c1cc(Cl)ccc1Cl	i	i	i	nt	i	58
Cc1ccc(NC2=Nc3ccccc3CC2)cc1	72	i	i	nt	i	61
O=C(CSc1ncn[nH]1)c1cccc([N+](=O)[O-])c1	i	i	i	i	127	i
C[C@@H](OC(=O)c1[nH]cnc1C(=O)N1CCc2ccccc2C1)c1ccccc1	i	85	nt	nt	nt	i
Cc1ccc(S(=O)(=O)N(C)C[C@H]2Oc3ccc(NC(=O)CCN4CCOCC4)cc3CC(=O)N([C@@H](C)CO)C[C@@H]2C)cc1	nt	nt	nt	i	nt	nt
CC(=O)c1ccc(NC(=S)Nc2ccc(N3CCOCC3)cc2)cc1	i	i	i	i	i	51.3
O=C(NC1CCCCC1)N[C@@H]1CC[C@@H](CCNS(=O)(=O)c2ccc(F)cc2)O[C@@H]1CO	nt	nt	nt	i	nt	nt
O=c1cc(Nc2ccc3c(c2)OCCO3)[nH]c(=O)n1-c1ccc(Cl)cc1	72	i	i	i	i	64
CC(C)NC(=O)N[C@@H]1C=C[C@@H](CC(=O)NCc2ccc(Oc3ccccc3)cc2)O[C@@H]1CO	nt	nt	nt	i	nt	nt
CCCN(CCC)CCCNC(=O)c1cc2cc3ccc(OC)cc3nc2o1	i	i	i	nt	i	i
O=C(Nc1cccc2ccccc12)c1ccc([N+](=O)[O-])o1	i	i	i	i	72	i
COc1cccc(S(=O)(=O)Nc2ccc3c(c2)C(=O)N(C)C[C@H](OC)[C@@H](C)CN[C@@H](C)CO3)c1	nt	nt	nt	i	nt	nt
C/C(CC(=O)Nc1ccc2c(c1)OCO2)=N\NC(=O)c1ccccc1N	i	i	i	i	59	i
Clc1ccc(-c2nnc(CCc3ccccc3)o2)c(Cl)c1	i	i	i	i	69	i
O=C(O)c1ccc(NNC(=S)Nc2cc(C(F)(F)F)ccc2Cl)cc1	69	i	i	i	i	i
C#CCOCCOCCOCCNc1nc(N2CCN(C(=O)CCCCCCCCCCNC(=O)[C@H](CO)n3cc(CCCSC)nn3)CC2)nc(N2CCN(C(=O)CCCCCCCCCCNC(=O)[C@H](CO)n3cc(CCCSC)nn3)CC2)n1	i	i	i	i	i	i
O=C(CSc1nnc(SCc2ccc(Cl)cc2)s1)N/N=C/c1ccc(Cl)cc1Cl	i	i	i	i	i	i
O=C(C[C@@H]1CC[C@@H](NS(=O)(=O)c2ccc(F)cc2)[C@@H](CO)O1)NCc1ccncn1	nt	nt	nt	i	nt	nt
CC(C)CC(=O)NC(NC(=O)CC(C)C)c1cccc([N+](=O)[O-])c1	i	i	-70	i	i	i
O=[N+]([O-])c1cc(-c2n[nH]c(-c3ccccc3)n2)cc([N+](=O)[O-])c1	i	i	i	i	i	i
CNC[C@@H]1Oc2ccc(NS(=O)(=O)c3cn(C)cn3)cc2CC(=O)N([C@H](C)CO)C[C@H]1C	nt	nt	nt	i	nt	nt
Cc1ccc(NC(=O)Cc2nnc(SCC(=O)NC3CCCC3)n2C)cc1C	i	45	i	i	i	i
CCC(=NCc1ccc(Cl)c(Cl)c1)c1nc(-c2ccco2)oc1O	i	i	i	i	72	i
